Reference: PubChem BioAssay AID1159580 (chemical genetic matrix, 2015)
“And” between values parts separate entries of the source, which are not always exact repeats. Equal values may be shown once. Screen size: about 5,500 compounds; about 2,000 (36%) were called active. Inconclusive results (about 18%) are left out. Cut-off read from the data, not from the text of the source: active = normalized growth mostly below about 0.91 (no sharp cut-off); inconclusive = no clear call, values can overlap the other calls; inactive = mostly above about 0.92. Some of the results follow.

Assay: chemical genetic growth profiling, strain panel (AID 1159580);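 note: tested at 20 µM; growth read once vehicle control cultures reached saturation at 30 °C; 1 = growth at the plate median or of vehicle wells; lower values mean less growth of the strain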
Settings: S. cerevisiae deletion strains, growth OD

Measured: normalized growth

CC[C@H]1CN2CCc3cc(OC)c(OC)cc3C2C[C@@H]1CC1NCCc2cc(OC)c(OC)cc21 (some centres undefined)
inactive: locus YAL021C, strain ccr4, stronger effect = lower value 0.988 | locus YAL026C, strain drs2, stronger effect = lower value 0.989 | locus YAL030W, strain snc1, stronger effect = lower value 0.983 | locus YBL061C, strain skt5, stronger effect = lower value 1 | locus YBR009C, strain hhf1, stronger effect = lower value 0.971 | locus YBR021W, strain FUR4, stronger effect = lower value 1.02 | locus YBR023C, strain chs3, stronger effect = lower value 0.987 | locus YBR171W, strain sec66, stronger effect = lower value 0.996 | locus YBR229C, strain ROT2, stronger effect = lower value 0.997 | locus YBR231C, strain swc5, stronger effect = lower value 0.993 | locus YBR279W, strain paf1, stronger effect = lower value 0.979 | locus YCL011C, strain gbp2, stronger effect = lower value 0.983 | locus YCL016C, strain dcc1, stronger effect = lower value 0.996 | locus YCL029C, strain bik1, stronger effect = lower value 0.989 | locus YCL069W, strain vba3, stronger effect = lower value 0.98 | locus YCR088W, strain abp1, stronger effect = lower value 0.995 | locus YDL005C, strain med2, stronger effect = lower value 0.988 | locus YDL035C, strain GPR1, stronger effect = lower value 1.01 | locus YDL040C, strain nat1, stronger effect = lower value 0.965 | locus YDL074C, strain BRE1, stronger effect = lower value 1 | locus YDL101C, strain DUN1, stronger effect = lower value 1.01 | locus YDL134C, strain PPH21, stronger effect = lower value 1 | locus YDL185W, strain tfp1, stronger effect = lower value 1 | locus YDL192W, strain arf1, stronger effect = lower value 0.987 | locus YDR001C, strain nth1, stronger effect = lower value 0.982 | locus YDR069C, strain doa4, stronger effect = lower value 0.946 | locus YDR101C, strain arx1, stronger effect = lower value 0.988 | locus YDR137W, strain rgp1, stronger effect = lower value 0.961 | locus YDR150W, strain NUM1, stronger effect = lower value 1.02 | locus YDR159W, strain sac3, stronger effect = lower value 0.899 | locus YDR162C, strain NBP2, stronger effect = lower value 1.03 | locus YDR195W, strain ref2 0.914 | locus YDR297W, strain sur2, stronger effect = lower value 0.979 | locus YDR318W, strain mcm21, stronger effect = lower value 1.01 | locus YDR334W, strain swr1, stronger effect = lower value 0.929 | locus YDR335W, strain msn5, stronger effect = lower value 0.974 | locus YDR388W, stronger effect = lower value 0.994 | locus YDR392W, strain spt3, stronger effect = lower value 0.917 | locus YDR502C, strain sam2, stronger effect = lower value 0.971 | locus YEL003W, strain gim4, stronger effect = lower value 0.979 | locus YEL037C, strain rad23, stronger effect = lower value 0.968 | locus YEL061C, strain CIN8 (second series), stronger effect = lower value 0.978 | locus YEL061C, strain CIN8, stronger effect = lower value 1.01 | locus YER015W, strain faa2, stronger effect = lower value 0.979 | locus YER016W, strain bim1, stronger effect = lower value 1.04 | locus YER110C, stronger effect = lower value 0.996 | locus YER111C, strain swi4, stronger effect = lower value 0.973 | locus YER155C, strain BEM2 (second series), stronger effect = lower value 0.962 | locus YER155C, strain BEM2, stronger effect = lower value 1.01 | locus YER167W, strain BCK2, stronger effect = lower value 1.01 | locus YFR010W, strain ubp6, stronger effect = lower value 0.956 | locus YGL078C, strain dbp3, stronger effect = lower value 0.986 | locus YGL086W, strain mad1, stronger effect = lower value 0.968 | locus YGL167C, strain pmr1, stronger effect = lower value 0.96 | locus YGL173C, strain kem1, stronger effect = lower value 0.962 | locus YGL227W, strain vid30, stronger effect = lower value 0.983 | locus YGL240W, strain doc1, stronger effect = lower value 0.945 | locus YGL248W, strain PDE1, stronger effect = lower value 1.02 | locus YGL253W, strain hxk2, stronger effect = lower value 0.95 | locus YGR078C, strain PAC10, stronger effect = lower value 1.02 | locus YGR135W, strain pre9, stronger effect = lower value 1.01 | locus YGR252W, strain gcn5, stronger effect = lower value 1 | locus YHR013C, strain ard1, stronger effect = lower value 0.941 | locus YHR027C, strain rpn1, stronger effect = lower value 0.985 | locus YHR030C, strain SLT2, stronger effect = lower value 1.01 and 1.04 | locus YHR079C, strain IRE1 (second series), stronger effect = lower value 1 | locus YHR079C, strain IRE1, stronger effect = lower value 1.12 | locus YHR094C, strain hxt1, stronger effect = lower value 0.997 | locus YHR129C, strain ARP1, stronger effect = lower value 1.01 | locus YHR142W, strain chs7, stronger effect = lower value 0.972 | locus YHR200W, strain rpn10, stronger effect = lower value 1.01 | locus YIL066C, strain RNR3, stronger effect = lower value 0.993 | locus YIL073C, strain SPO22, stronger effect = lower value 1.02 | locus YIL125W, strain kgd1, stronger effect = lower value 0.995 | locus YIR030C, strain dcg1, stronger effect = lower value 0.994 | locus YJL092W, strain hpr5, stronger effect = lower value 0.987 | locus YJL095W, strain BCK1 (second series), stronger effect = lower value 0.977 | locus YJL095W, strain BCK1, stronger effect = lower value 1.04 and 1.05 | locus YJL115W, strain asf1, stronger effect = lower value 0.962 | locus YJL129C, strain trk1, stronger effect = lower value 0.983 | locus YJL134W, strain LCB3, stronger effect = lower value 1.01 | locus YJL154C, strain vps35, stronger effect = lower value 0.979 | locus YJL164C, strain tpk1, stronger effect = lower value 0.978 | locus YJL166W, strain qcr8, stronger effect = lower value 0.962 | locus YJL168C, strain set2, stronger effect = lower value 1 | locus YJL187C, strain SWE1 (second series), stronger effect = lower value 1.02 | locus YJL187C, strain SWE1, stronger effect = lower value 0.979 | locus YJR043C, strain POL32, stronger effect = lower value 1.02 | locus YJR066W, strain TOR1, stronger effect = lower value 0.996 | locus YKL068W, stronger effect = lower value 1.01 | locus YKL085W, strain MDH1 (second series), stronger effect = lower value 1.02 | locus YKL085W, strain MDH1, stronger effect = lower value 1.02 | locus YKL160W, strain elf1, stronger effect = lower value 1.01 | locus YKR001C, strain vps1, stronger effect = lower value 1 | locus YKR026C, strain gcn3, stronger effect = lower value 0.986 | locus YKR091W, strain srl3, stronger effect = lower value 0.987 | locus YLL001W, strain dnm1, stronger effect = lower value 0.985 | locus YLL026W, stronger effect = lower value 0.992 | locus YLL041C, strain sdh2, stronger effect = lower value 0.989 | locus YLR027C, strain aat2, stronger effect = lower value 0.989 | locus YLR039C, strain RIC1, stronger effect = lower value 1.01 | locus YLR058C, strain SHM2, stronger effect = lower value 1.01 | locus YLR102C, strain apc9, stronger effect = lower value 0.999 | locus YLR113W, strain HOG1, stronger effect = lower value 1.06 | locus YLR221C, strain rsa3, stronger effect = lower value 0.984 | locus YLR258W, strain gsy2, stronger effect = lower value 0.985 | locus YLR262C, strain YPT6 (second series), stronger effect = lower value 0.978 | locus YLR262C, strain YPT6, stronger effect = lower value 1.06 | locus YLR268W, strain sec22, stronger effect = lower value 0.98 | locus YLR320W, strain mms22, stronger effect = lower value 0.948 | locus YLR330W, strain CHS5, stronger effect = lower value 1.01 | locus YLR342W, strain FKS1 (second series), stronger effect = lower value 0.987 | locus YLR342W, strain FKS1, stronger effect = lower value 1 | locus YLR357W, strain rsc2, stronger effect = lower value 0.967 | locus YLR370C, strain arc18, stronger effect = lower value 0.98 | locus YLR371W, strain rom2, stronger effect = lower value 0.994 | locus YLR384C, strain iki3, stronger effect = lower value 0.972 | locus YLR418C, strain cdc73, stronger effect = lower value 0.997 | locus YML016C, strain PPZ1, stronger effect = lower value 1.01 | locus YML032C, strain rad52, stronger effect = lower value 1.01 | locus YML120C, strain ndi1, stronger effect = lower value 0.977 | locus YML124C, strain tub3, stronger effect = lower value 0.994 | locus YMR058W, strain fet3, stronger effect = lower value 0.986 | locus YMR078C, strain ctf18, stronger effect = lower value 0.996 | locus YMR125W, strain sto1, stronger effect = lower value 0.975 | locus YMR129W, stronger effect = lower value 0.97 | locus YMR205C, strain PFK2, stronger effect = lower value 0.935 | locus YMR223W, strain ubp8, stronger effect = lower value 1.02 | locus YMR231W, strain pep5, stronger effect = lower value 0.979 | locus YMR263W, strain SAP30, stronger effect = lower value 1.02 | locus YMR307W, strain GAS1, stronger effect = lower value 1.08 | locus YNL067W, strain RPL9B, stronger effect = lower value 1.01 | locus YNL071W, strain lat1, stronger effect = lower value 0.956 | locus YNL128W, strain TEP1, stronger effect = lower value 1.01 | locus YNL183C, strain NPR1, stronger effect = lower value 1 | locus YNL209W, strain ssb2, stronger effect = lower value 0.99 | locus YNL233W, strain BNI4, stronger effect = lower value 1.01 | locus YNL248C, strain rpa49, stronger effect = lower value 0.961 | locus YNL250W, strain rad50, stronger effect = lower value 1.01 | locus YNL271C, strain bni1, stronger effect = lower value 0.998 | locus YNL298W, strain CLA4, stronger effect = lower value 1 | locus YNL307C, strain MCK1, stronger effect = lower value 0.997 | locus YNL322C, strain KRE1 (second series), stronger effect = lower value 0.983 | locus YNR049C, strain mso1, stronger effect = lower value 0.967 | locus YNR052C, strain pop2, stronger effect = lower value 1 | locus YOL006C, strain TOP1, stronger effect = lower value 1.03 | locus YOL012C, strain htz1 1.06 | locus YOL147C, strain pex11, stronger effect = lower value 0.994 | locus YOR001W, strain rrp6, stronger effect = lower value 0.98 | locus YOR061W, strain CKA2, stronger effect = lower value 1.02 | locus YOR069W, strain VPS5, stronger effect = lower value 1.01 | locus YOR070C, strain gyp1, stronger effect = lower value 1 | locus YOR080W, strain dia2, stronger effect = lower value 0.926 | locus YOR083W, strain WHI5, stronger effect = lower value 0.987 | locus YOR106W, strain vam3, stronger effect = lower value 1.01 | locus YOR136W, strain idh2, stronger effect = lower value 0.988 | locus YOR144C, strain elg1, stronger effect = lower value 1 | locus YOR184W, strain ser1, stronger effect = lower value 0.987 | locus YOR231W, strain MKK1, stronger effect = lower value 1.05 | locus YOR265W, strain rbl2, stronger effect = lower value 0.993 | locus YOR270C, strain vph1, stronger effect = lower value 0.958 | locus YOR290C, strain snf2, stronger effect = lower value 0.995 | locus YOR316C, strain cot1, stronger effect = lower value 0.992 | locus YPL051W, strain arl3, stronger effect = lower value 1.01 | locus YPL078C, strain atp4, stronger effect = lower value 1 | locus YPL106C, strain sse1, stronger effect = lower value 0.943 | locus YPL240C, strain hsp82, stronger effect = lower value 0.991 | locus YPL241C, strain CIN2, stronger effect = lower value 1.01 | locus YPL256C, strain CLN2, stronger effect = lower value 1.07 | locus YPR119W, strain clb2, stronger effect = lower value 1 | locus YPR141C, strain kar3, stronger effect = lower value 1 | locus YPR163C, strain tif3, stronger effect = lower value 0.985 | locus YPR167C, strain met16, stronger effect = lower value 1 | strain wtn01, stronger effect = lower value 0.96
